93 compounds from PubChem BioAssay AID1850 (Southern Research Specialized Biocontainment Screening …, 2009) can be followed below.

Values joined by “and” are separate entries in the source; they are usually repeats but may differ in a detail not shown here. Equal entries are not always repeated. About 1,000 (0.32%) of roughly 310,000 compounds were called active. Only a sample is shown. Entries with a potency or affinity are not part of this list. A number with no mark means an inactive call. No rule for the calls is given here.

The nature of this assay: PhoP regulon inhibitors, Salmonella typhi PhoP promoter GFP reporter, confirmatory (AID 1850).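 Also: 0% = induced wells with vehicle and 100% = uninduced wells.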 The following applies: fluorescence, 4 h, at 50 µM, hits give high values.
Take `COc1ccc([N+](=O)[O-])cc1C(=O)NCCOc1ccc(Cl)cc1`: the inhibition was -0.6%.
In the case of `CC(NCC(O)COC1CCC(C(C)(C)C)CC1)c1ccccc1` (stereo not drawn) it was 0.36%; in that of `COc1ccc(C2/C=C\CN(Cc3ccncc3)CC(=O)N2Cc2ccc(F)cc2)cc1` (stereo not drawn), -5.33%.
Consider `COc1ccc(Cl)cc1C(=O)NCC(C)C`, for which the inhibition was -5.89%.
As for `O=C(CCC(=O)N1CCCCC1)Nc1nnc(C2CCCCC2)s1`, the inhibition is 8.14%.
On to `CCCN1C(=O)/C(=C/c2cc(C)n(C)c2C)SC1=Nc1ccc(OC)cc1`, for which the inhibition is 0.64%.
The figure for `CNC(=O)CC1C(=O)N(c2ccc(Cl)cc2)C(=S)N1CCc1ccc(OC)c(OC)c1` (stereo not drawn) is -0.64%; for `O=C(NC1CCCC1)c1ccc(S(=O)(=O)N2CCOCC2)cc1` it is -6.82%; for `CCCCSCc1nc2ccccn2c1Br` it is 0.1%.
`CCn1cc(C(=O)O)c(=O)c2cc(F)c(N3CCN(C(=S)NC(=O)c4ccc(F)cc4)CC3)cc21`: the inhibition was 9.94%.
In the case of `CCn1cc(C(=O)O)c(=O)c2cc(F)c(N3CCN(S(=O)(=O)c4ccc5c(c4)OCCO5)CC3)cc21`, the inhibition is 9.21%.
For `CC(=O)N1CCN(c2cc3c(cc2F)c(=O)c(C(=O)O)cn3C2CC2)CC1`, the inhibition was 0.5%.
The figure for `CCn1cc(C(=O)O)c(=O)c2cnc(N3CCN(C(=S)NC(=O)c4ccc(Br)cc4)CC3)nc21` is 5.97%.
In the case of `CCn1cc(C(=O)O)c(=O)c2cc(F)c(N3CCN(C(=S)NC(=O)c4ccc(F)c(F)c4)CC3)cc21` it was 1.24%.
In the case of `CCCOc1ccc(C(=O)NC(=S)N2CCN(c3cc4c(cc3F)c(=O)c(C(=O)O)cn4CC)CC2)cc1` it was 15.1%; in that of `COc1ccc(NC(=O)C2CCCN(S(=O)(=O)c3ccccc3)C2)c(OC)c1` (stereo not drawn), 0.45%; in that of `O=C1C2CCCN2C(c2cccnc2)N1c1nccs1` (stereo not drawn), 0.12%.
As for `CCOc1cc(C(=O)Nc2nnc(S(=O)(=O)N3CCOCC3)s2)cc(OCC)c1OCC`, the inhibition was -12.6%.
The figure for `CCc1ccc(NC(=O)COC(=O)/C(=C/c2ccccc2OC)c2ccccc2)cc1` is -5.82%; for `CCn1c(C)nnc1SCC(=O)Nc1ccc2c(c1)OCCO2` it is 11.2%; for `Cc1onc(-c2ccccc2)c1C(=O)N1CCC(CO)(Cc2ccccc2)CC1` it is -9.9%.
With `CCC(=O)Nc1ccc2c(c1)nc(CCN1CCCCC1)n2C`, the inhibition is 0.58%.
For `Nc1nc(F)nc2c1ncn2[C@@H]1O[C@H](CO)[C@@H](O)[C@@H]1O`, the inhibition was -2.76%.
The figure for `Nc1ccn([C@@H]2O[C@H](CO)[C@@H](O)[C@@H]2O)c(=O)n1` is 1.39% and -1.71%; for `Nc1cnn(C2OC(CO)C(O)C2O)c(=O)n1` (stereo not drawn) it is 2.98%; for `Nc1nc(Cl)nc2c1ncn2[C@@H]1O[C@H](CO)[C@@H](O)[C@H]1O` it is 19.8% and 8.46%.
`NC(=O)c1ncn([C@@H]2O[C@H](CO)[C@@H](O)[C@H]2O)c1O`: the inhibition was 4.75%.
The figure for `Nc1ccn([C@@H]2O[C@H](CO)[C@@H](O)C2O)c(=O)n1` (stereo partly drawn) is 6.26%; for `Cc1ccc(Cn2nnnc2CN2CCC(n3nnc4cc(C)ccc43)CC2)cc1` it is -8.85%.
Regarding `CCOC(=O)c1ccc(CNC(=O)c2n[nH]c(=O)c3ccccc23)o1`, the inhibition was -3.19%.
As for `O=C(Nc1cccc(-c2nc3ccccc3s2)c1)c1ccc2c(c1)OCO2`, the inhibition is -3.82%.
For `COc1ccc(N=C2SCC(c3ccc([N+](=O)[O-])cc3)=NN2CCO)cc1`, the inhibition was 7.19%.
For `O=C(CN1CCN(S(=O)(=O)c2ccc(Br)cc2)CC1)N/N=C/c1ccco1`, the inhibition was -9.02%.
For `O=C(O)COCC(=O)N1CCN(c2cc(C(F)(F)F)nc3ccccc23)CC1`, the inhibition was 1.72%.
`CC(=O)NCCC(=O)Nc1nc2c(ccc3ccccc32)s1`: the inhibition is 9.9%.
In the case of `O=C(N/C(=C/c1ccco1)C(=O)N1CCCCCC1)c1ccccc1` it was 2.51%; in that of `O=C1c2ccccc2C(=O)N1CCCc1c[nH]c2ccccc12`, -2.4%; in that of `O=C(NCc1cccc(C(F)(F)F)c1)C1CCCN(c2cnccn2)C1` (stereo not drawn), 3.94%.
With `Cc1ccc2c(c1)[nH]c1c(N3CCN(Cc4ccccc4)CC3)ncnc12`, the inhibition is 6.98%.
As for `Cc1ccc2[nH]c3c(N4CCN(Cc5ccccc5)CC4)ncnc3c2c1`, the inhibition is 11.1%.
In the case of `Cc1ccc(NC(=O)c2ccc3snnc3c2)cc1` it was -2.31%; in that of `COc1ccccc1N1CCN(C(=O)CN2C(=O)c3ccccc3S2(=O)=O)CC1`, -8.97%.
The figure for `Cc1cc(Nc2ccccc2)nc2cc(O)ccc12` is 11.4%; for `Cc1cc(Nc2ccccc2O)c2ccccc2n1` it is 6.66%; for `Cc1cccc(NC(=S)N(C)C)c1C` it is 17.9%.
For `Cc1cccc(Nc2nc3ccccc3s2)c1C`, the inhibition was -1.36%.
The figure for `O=C(CSC1=NNC(c2ccccn2)S1)Nc1ccc(C(F)(F)F)cc1` (stereo not drawn) is 3.27%; for `Cc1cc(C)c2cc(C(=O)N3CCC(C(=O)c4ccc(F)cc4)CC3)[nH]c2c1` it is 2.06%.
In the case of `O=C1c2ccccc2NC(c2ccccc2O)N1O` (stereo not drawn) it was -4.51%.
In the case of `N/C(=N\N=C/c1ccc(Br)cc1)N/N=C\c1ccc(Br)cc1` it was -6.33%.
Take `O=C(N/N=C\c1ccc(F)cc1)c1ccc(F)cc1`: the inhibition was 23.4%.
In the case of `CC(=O)Nc1ccc2c(c1)nc1n2CCSC1` it was 11.9%; in that of `Cc1cc(/C=C2\C(=O)NC(=O)N(c3ccc(Cl)cc3)C2=O)c(C)n1-c1cccc(C(=O)O)c1`, -15.1%.
The figure for `Cc1ccc(/C=N/NC(=O)c2nnn(-c3nonc3N)c2CN(C)c2ccccc2)s1` is 0.97%.
On to `Oc1ccccc1N=N/C(=N/Nc1ccccc1O)c1ccccc1`, for which the inhibition is -5.08%.
As to `C/C(N=Nc1nc2ccccc2s1)=N\Nc1ccccc1O`, the inhibition was 16.1%.
For `O=C(Cn1nc(C(F)F)cc1C(F)F)NNC(=S)Nc1ccc(Cl)cc1`, the inhibition is 8.04%.
Turning to `O=C(Cn1nc(C(F)F)cc1C(F)F)NNC(=S)Nc1ccc(F)cc1`, the inhibition is -9.87%.
In the case of `COC1(OC)N=C(N)C2(C#N)C(c3ccccc3)NC(C)=CC12C#N` (stereo not drawn) it was 22.3%.
On to `CC(Oc1ccc(Br)cc1)C(=O)N(C)CC(=O)Nc1ccc(N2CCOCC2)cc1` (stereo not drawn), for which the inhibition was -2.3%.
Turning to `Cc1cc(N2CCCCC2)nc(NCc2ccccc2)n1`, the inhibition was 5.84%.
For `Cc1cc(Nc2cccc(F)c2)nc(NCc2ccccc2)n1`, the inhibition is -0.63%.
As for `Cc1ccc(/C=N/Nc2cc(C)nc(NCc3ccccc3)n2)cc1`, the inhibition was 8.63%.
Consider `Cc1cc(OC2CCCCC2)nc(NCc2ccccc2)n1`, for which the inhibition was -3.41%.
In the case of `Cc1cc(N2CCN(c3ccccc3)CC2)nc(NCc2ccccc2)n1` it was -4.52%.
The figure for `CCCCNc1cc(C)nc(NCc2ccccc2)n1` is 15.8%; for `Cc1cc(N/N=C/c2ccccc2)nc(NCc2ccccc2)n1` it is -6.44%.
For `Cc1cc(Nc2ccccc2)nc(NCc2ccccc2)n1`, the inhibition was -0.96%.
The figure for `CCOc1ccc(S(=O)(=O)Nc2ccccc2C(=O)NCc2ccco2)cc1` is -4.17%; for `CCOCCCNC(=O)c1ccc(N(C)S(=O)(=O)c2ccc(OC)cc2)cc1` it is -7.69%.
`CCCCCC(O)CCC(=O)NNC1=CC(=O)CC(C)(C)C1` (stereo not drawn): the inhibition was 5.33%.
In the case of `CC(=O)NCCCC(=O)NN1C(=S)N(Cc2ccccc2)C(=O)C1CC(=O)Nc1cccc(C)c1` (stereo not drawn) it was -3.38%; in that of `COc1ccc(CCNC(=O)c2ccc(OCC(=O)N3CCOCC3)c(OC)c2)cc1OC`, 2.3%; in that of `O=C(NC(=S)Nc1ccc(S(=O)(=O)Nc2nccs2)cc1)c1cccc(F)c1`, 9.55%.
In the case of `O=C(Nc1cccc(N=Cc2cc(Br)cc(Br)c2O)c1)c1ccco1` it was 18.1%.
Turning to `O=C(Nc1cc(Br)c(O)c(Br)c1)c1cccc(NC(=O)c2ccco2)c1`, the inhibition is -5.68%.
For the compound `O=C(Nc1cccnc1)c1ccc(Br)c(S(=O)(=O)N2CCCC2)c1`, the inhibition was 1.47%.
The figure for `O=C(Nc1nnc(-c2ccccn2)o1)c1cccc(Br)c1` is 3.24%.
The figure for `O=C(Nc1nnc(-c2ccccn2)o1)c1ccc(Br)cc1` is -1.87%; for `O=C(Nc1nnc(-c2ccco2)o1)c1ccc(Cl)cc1` it is 0.38%.
In the case of `Cc1cccc(C(=O)Nc2nnc(-c3ccco3)o2)c1` it was -1.28%.
Regarding `Cc1cccc(CC(=O)N2CCC(n3nccc3NC(=O)C3CC3)CC2)c1`, the inhibition was -7.5%.
In the case of `O=C(NCc1ccccc1)c1nc(-c2cccs2)no1` it was -1.19%; in that of `CN(Cc1ccon1)C(=O)C1CCC(=O)N(Cc2ccc(Cl)cc2)C1` (stereo not drawn), -14.1%; in that of `Cc1cc(C(=O)CC#N)c(C)n1-c1ccc(OC(F)F)cc1`, -0.727%.
The figure for `O=C(C[n+]1ccc2ccccc2c1)c1cccc2ccccc12` is -0.15%; for `Cc1ccc(S(=O)(=O)NNC(=O)c2sc(=S)n(C)c2C)cc1` it is -24.1%; for `Cc1ccc(N2C(=O)C3C4C=CC(CNC(=S)N5CCN(c6ccccn6)CC5)(O4)C3C2=O)cc1` (stereo not drawn) it is 5.6%.
On to `COc1ccc(/C=N\NC(=O)c2cccc(F)c2)cc1COc1ccccc1`, for which the inhibition is -7.03%.
For the compound `CC1=C(C(=O)O)N2C(=O)C(NC(=O)CCCC(=O)O)C2SC1` (stereo not drawn), the inhibition was 10.9%.
In the case of `C[C@H]1[C@H](NC(=O)C(=NOC(C)(C)C(=O)O)c2csc(N)n2)C(=O)N1S(=O)(=O)O` it was 1.3%; in that of `CC1=C(C(=O)O)N2C(=O)C(NC(=O)c3ccn(C)n3)C2SC1` (stereo not drawn), 7.91%; in that of `C=CC1=C(C(=O)O)N2C(=O)C(NC(=O)Cc3ccccc3)C2SC1` (stereo not drawn), -5.97%.
